According to PubChem BioAssay:
Several values for one entry are separate records, joined by “and”; a condition that tells them apart may be missing. Equal values may be shown once. Activity calls are given as the source filed them. Unless noted, no stated cut-off is given here; in the data, active means inhibition above about 80%; inactive means the rest.

Legend:
[1] = growth inhibition, single agents and combos, ICB984, cell-based, cisplatin or BGB combos, synergistic combos for chromothripsis tumors (AID 1671451; call rule not given here;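 further: cells exposed for 96 hours before readout; 0% = vehicle DMSO and 100% = killing by high DMSO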); conditions: ICB984 medulloblastoma cells, drug combinations, stronger effect = higher value
[2] = growth inhibition, single agents and combos, LFS_MB_1R, cell-based, cisplatin or BGB combos, synergistic combos for chromothripsis tumors (AID 1671452); conditions: LFS_MB_1R medulloblastoma cells, stronger effect = higher value;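 further: cells exposed for 96 hours before readout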
[3] = growth inhibition, single agents and combos, HTB85, cell-based, BGB or cisplatin IC20 combos, synergistic combos for chromothripsis tumors (AID 1671453); conditions: HTB85 osteosarcoma cells, drug combinations, stronger effect = higher value;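 further: cells exposed for 96 hours before readout; 0% = vehicle DMSO and 100% = high DMSO killing control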
[4] = growth inhibition, single agents and combos, CRL2098, cell-based, BGB or cisplatin IC20 combos, synergistic combos for chromothripsis tumors (AID 1671454); conditions: CRL2098 osteosarcoma cells, drug combinations, stronger effect = higher value;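 further: cells exposed for 96 h before readout; 0% = vehicle DMSO and 100% = killing by high DMSO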
[5] = growth inhibition, single agents and combos, HD-MB03, cell-based, BGB or cisplatin IC20 combos, synergistic combos for chromothripsis tumors (AID 1671455; in the data active means inhibition above about 83%;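 further: 0% = vehicle DMSO and 100% = high DMSO as cytotoxic control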); conditions: HD-MB03 medulloblastoma cells, stronger effect = higher value
[6] = growth inhibition, single agents and combos, UWB1.289, cell-based, BGB or cisplatin combos, synergistic combos for chromothripsis tumors (AID 1671456); conditions: UWB1.289 ovarian carcinoma cells, stronger effect = higher value;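 further: cells exposed to compound for four days; 0% = vehicle DMSO and 100% = killing by high DMSO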
[7] = growth inhibition, single agents and combos, LFS_MB_2R, cell-based, cisplatin combos, synergistic combos for chromothripsis tumors (AID 1671457); conditions: LFS_MB_2R medulloblastoma cells, stronger effect = higher value;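 further: cells exposed to compound for four days before readout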
[8] = growth inhibition, MDA-MB-436, cell-based, BGB or cisplatin combos, synergistic combos for chromothripsis tumors (AID 1671458; call rule not given here;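 further: cells exposed for 96 hours; 0% = vehicle DMSO and 100% = killing by high DMSO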); conditions: MDA-MB-436 breast carcinoma growth inhibition, drug combinations, stronger effect = higher value
[9] = UWB1.289_BRCA1 ovarian cancer growth, cell-based, BGB or cisplatin combinations (AID 1671459); conditions: UWB1.289 BRCA1 ovarian carcinoma, drug combinations, stronger effect = higher value
[10] = drug combination toxicity in non-malignant astrocytes – cell-based, BGB or cisplatin IC20 combos, cytotoxicity control for chromothriptic childhood tumor combination screen (AID 1671460); conditions: Human astrocytes, viability inhibition, drug combinations, at 0.5 µM, stronger effect = higher value;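 further: cells exposed to compounds for 96 hours before viability readout; 0% = vehicle and 100% = killing control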
[11] = BT084 cell growth, single and combined drugs, ICGC_MB145, cisplatin and BGB IC40 combos (AID 1671461); conditions: BT084 medulloblastoma cells, drug combinations, stronger effect = higher value;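 further: cells exposed to drugs for 96 hours; 0% = vehicle DMSO and 100% = high DMSO full killing control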
[12] = RCMB18 cell growth, single agent and combined, cisplatin and BGB IC40 combos (AID 1671462); conditions: RCMB18 medulloblastoma cells, stronger effect = higher value;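 further: cells exposed to compound for four days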
[13] = CRL1545 cell growth, single agent and combined, cisplatin and BGB IC20 combos (AID 1671464); conditions: CRL1545 osteosarcoma cells, stronger effect = higher value;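 further: cells exposed to compound for 96 hours before readout; 0% = vehicle DMSO and 100% = high DMSO killing control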
F380Y = experiment: BK channel mutant inhibitors and activators – cell-based, U2OS BacMam, thallium flux, beta subunits, selectivity assay, profiling panel (AID 1259406;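 active means thallium flux through the channel raised or lowered by more than 3 SD from vehicle-only wells, actives on both sides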;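 further: initial slope of Thallos dye fluorescence rise after thallium is added; log ratio against the mean of 0.3% DMSO vehicle wells on the same plate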); conditions: U2OS BacMam BK variants, at 30 µM
F380Y/beta1 = experiment: as above; conditions: U2OS BacMam BK variants, at 30 µM
F380Y/beta2Delta = experiment: as above; conditions: U2OS BacMam BK variants, at 30 µM
F380Y/beta4 = experiment: as above; conditions: U2OS BacMam BK variants, at 30 µM
[14] = target: Calcium-activated potassium channel subunit alpha-1 (Homo sapiens) + Leucine-rich repeat-containing protein 26 (Homo sapiens) (UniProt Q12791+Q2I0M4); experiment: as above; conditions: U2OS BacMam BK variants, F380Y/Slo1WT/gamma1, at 30 µM
R275C = experiment: as above; conditions: U2OS BacMam BK variants, at 30 µM
R275C/beta1 = experiment: as above; conditions: U2OS BacMam BK variants, at 30 µM
R275C/beta2Delta = experiment: as above; conditions: U2OS BacMam BK variants, at 30 µM
R275C/beta4 = experiment: as above; conditions: U2OS BacMam BK variants, at 30 µM
R275C/Slo1WT/beta2 = experiment: as above; conditions: U2OS BacMam BK variants, at 30 µM
[15] = measured here: combination with cisplatin, at 0.5 µM
[16] = measured here: combination with cisplatin, at 5 µM

Sequence of Calcium-activated potassium channel subunit alpha-1 (Homo sapiens) + Leucine-rich repeat-containing protein 26 (Homo sapiens) (Q2I0M4 whole entry, looked up, one chain of several): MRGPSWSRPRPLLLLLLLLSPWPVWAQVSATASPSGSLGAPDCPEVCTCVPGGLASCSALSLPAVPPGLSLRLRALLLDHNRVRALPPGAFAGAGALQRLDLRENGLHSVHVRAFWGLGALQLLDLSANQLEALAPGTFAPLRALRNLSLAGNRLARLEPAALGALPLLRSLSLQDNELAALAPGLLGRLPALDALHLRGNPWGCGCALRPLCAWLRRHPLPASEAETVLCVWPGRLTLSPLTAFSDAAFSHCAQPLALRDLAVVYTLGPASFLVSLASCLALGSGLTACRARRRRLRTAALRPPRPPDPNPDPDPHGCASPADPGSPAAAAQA

O=P1(N(CCCl)CCCl)NCCCO1 (stereo not drawn)
inhibition ([1]; at 0.5 µM): -31.6% (inactive) and -25.4% (inactive) | inhibition ([1]; cisplatin combo, at 0.05 µM): -7.65% and -28.7% | inhibition ([1]; cisplatin combo, at 0.5 µM): -40.7% and -25.4% | inhibition ([1]; cisplatin combo, at 5 µM): -21.7% and -28.6% | inhibition ([1]; measured here: 5 uM single agent, at 5 µM): 6.31% and -15% | inhibition ([2]; at 0.5 µM): -27.2% (inactive) and -18.7% (inactive) | inhibition ([2]; measured here: combination with BGB IC40, at 0.05 µM): -28.1% and -17.9% | inhibition [2, 15]: -62% and -22.2% | inhibition [2, 16]: -58.8% and -8.04% | inhibition ([3]; at 0.5 µM): -15.6% (inactive) and -16.2% (inactive) | inhibition ([3]; measured here: with BGB IC20, at 0.5 µM): -17.1% and -31% | inhibition ([3]; measured here: with BGB IC20, at 5 µM): -9.3% and -18.7% | inhibition ([3]; measured here: with cisplatin IC20, at 0.5 µM): -29.3% and -21% | inhibition ([3]; measured here: with cisplatin IC20, at 5 µM): -39.9% and -19.6% | inhibition ([3]; single agent, at 5 µM): 0.113% and -3.32% | inhibition ([4]; at 0.5 µM): -64.7% (inactive) and -26.3% (inactive) | inhibition ([4]; measured here: combination with BGB at IC20, at 0.5 µM): -52.1% and -36.9% | inhibition ([4]; measured here: combination with cisplatin at IC20, at 0.5 µM): -105% and -14.6% | inhibition ([5]; at 0.5 µM): -15.6% (inactive) and -8.72% (inactive) | inhibition ([5]; measured here: combo with BGB at IC20, at 0.5 µM): -13.1% and -5.67% | inhibition ([5]; measured here: combo with cisplatin at IC20, at 0.5 µM): -23.9% and -12.6% | inhibition ([6]; at 0.5 µM): -11% (inactive) and -0.72% (inactive) | inhibition ([6]; measured here: inhibition with BGB combination, at 0.05 µM): 0.467% and -11.6% | inhibition ([6]; measured here: inhibition with cisplatin combination, at 0.05 µM): -17.5% and -3.57% | inhibition ([7]; at 0.5 µM): -8.87% (inactive) and -10.9% (inactive) | inhibition [7, 15]: -12.2% and -3.73% | inhibition [7, 16]: -12% and -15.2% | inhibition ([8]; at 0.5 µM): -6.84% (inactive) and -18.8% (inactive) | inhibition ([8]; measured here: BGB combination, at 0.5 µM): -4.29% and -16.7% | inhibition ([8]; measured here: BGB combination, at 5 µM): -11.8% and -7.83% | inhibition ([8]; measured here: cisplatin combination, at 0.5 µM): -1.92% and -34.6% | inhibition ([8]; measured here: cisplatin combination, at 5 µM): -42.1% and -18.1% | inhibition ([9]; BGB combination, concentration series, at 5 µM): -8.88% and 6.63% | inhibition ([9]; at 0.5 µM): -10.4% (inactive) and -3.19% (inactive) | inhibition ([9]; cisplatin combination, concentration series, at 5 µM): -43.5% and 10.9% | inhibition [10]: 1.59% (inactive) and 8.63% (inactive) | inhibition ([10]; measured here: combo with BGB IC20): 0.13% and 3.09% | inhibition ([10]; measured here: combo with cisplatin IC20): 6.54% and 14.4% | inhibition ([11]; at 0.5 µM): -9.95% (inactive) and -11.7% (inactive) | inhibition ([11]; cisplatin combination, at 0.5 µM): -36.8% and -12% | inhibition ([11]; cisplatin combination, at 5 µM): -1.57% and -57.3% | inhibition ([11]; measured here: BGB IC40 combination 0.05 uM, at 0.05 µM): -19.2% and 1.38% | inhibition ([11]; single agent, at 5 µM): -9.56% and -21.4% | inhibition ([12]; at 0.5 µM): -4.96% (inactive) and -6.79% (inactive) | inhibition ([12]; cisplatin combo, at 5 µM): -39% and 8.55% | inhibition ([12]; measured here: BGB IC40 combination, at 0.05 µM): -12.6% and 10% | inhibition [12, 15]: -20.8% and 7.02% | inhibition ([12]; single agent, at 5 µM): -6.86% and -4.77% | inhibition ([13]; at 0.5 µM): -20.8% (inactive) and -21.4% (inactive) | inhibition ([13]; measured here: with BGB IC20 combination, at 0.5 µM): -33.7% and 3.63% | inhibition ([13]; measured here: with cisplatin IC20 combination, at 0.5 µM): -16.2% and -34% | inhibition ([13]; single agent, at 0.05 µM): -25% and -2.49% | inhibition ([13]; single agent, at 5 µM): 10.9% and -41% | log fold change Tl+ flux (F380Y): -0.0772 (inactive) | log fold change Tl+ flux (F380Y/beta1): -0.00569 (inactive) | log fold change Tl+ flux (F380Y/beta2Delta): -0.037 (inactive) | log fold change Tl+ flux (F380Y/beta4): -0.0197 (inactive) | log fold change Tl+ flux [14]: 0.0114 (inactive) | log fold change Tl+ flux (R275C): -0.0233 (inactive) | log fold change Tl+ flux (R275C/beta1): 0.00892 (inactive) | log fold change Tl+ flux (R275C/beta2Delta): -0.0421 (inactive) | log fold change Tl+ flux (R275C/beta4): 0.0832 (inactive) | log fold change Tl+ flux (R275C/Slo1WT/beta2): 0.011 (inactive)
